# Test results published in publication PMC11006913.
# Where a chain is given by its changes, count along the chain named.
# Tests used:
# Assay in all cases: PBM; 200 nM protein, PBS
# Conditions in all cases: dsDNA, one strand shown
# HOXB4 [1] = biological target: HOXB4 (Homo sapiens, UniProt P17483 148-234)
# HOXB9 [2] = biological target: HOXB9 (Homo sapiens, UniProt P17482 171-250, T197M)
# HOXB9 [3] = biological target: HOXB9 (Homo sapiens, UniProt P17482 171-250)
# HOXB4 [4] = biological target: HOXB4 (Homo sapiens, UniProt P17483 148-234, V174I)
# HOXB9 [5] = biological target: HOXB9 (Homo sapiens, UniProt P17482 171-250, R186Q)
# HOXB6 [6] = biological target: HOXB6 (Homo sapiens, UniProt P17509 132-218, K202E)
# HOXB6 [7] = biological target: HOXB6 (Homo sapiens, UniProt P17509 132-218)
# VENTX [8] = biological target: T1, VENTX (Homo sapiens, UniProt O95231 78-163, R121Q)
# T1 sequence: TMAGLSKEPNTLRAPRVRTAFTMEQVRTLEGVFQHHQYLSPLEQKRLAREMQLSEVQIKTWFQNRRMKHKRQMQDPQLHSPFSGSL
# HOXA4 [9] = biological target: HOXA4 (Homo sapiens, UniProt Q00056 201-287, W262R)
# VENTX [10] = biological target: T2, VENTX (Homo sapiens, UniProt O95231 78-163)
# T2 sequence: T1 sequence with Q44R
# VENTX [11] = biological target: T3, VENTX (Homo sapiens, UniProt O95231 78-163, Y115F)
# T3 sequence: T1 sequence with Y38F, Q44R
# HOXA2 [12] = biological target: HOXA2 (Homo sapiens, UniProt O43364 129-215, R185T)
# HOXA4 [13] = biological target: HOXA4 (Homo sapiens, UniProt Q00056 201-287, R217L)
# HOXA2 [14] = biological target: HOXA2 (Homo sapiens, UniProt O43364 129-215, R185K)
# HOXA4 [15] = biological target: HOXA4 (Homo sapiens, UniProt Q00056 201-287)
# VAX1 [16] = biological target: VAX1 (Homo sapiens, UniProt Q5SQQ9 86-172)
# VAX1 [17] = biological target: VAX1 (Homo sapiens, UniProt Q5SQQ9 86-172, T142I)
# HOXA2 [18] = biological target: HOXA2 (Homo sapiens, UniProt O43364 129-215, Y150S)
# HOXA4 [19] = biological target: HOXA4 (Homo sapiens, UniProt Q00056 201-287, W262F)
# HOXA2 [20] = biological target: HOXA2 (Homo sapiens, UniProt O43364 129-215)
# VAX1 [21] = biological target: VAX1 (Homo sapiens, UniProt Q5SQQ9 86-172, K157R)
# HOXA7 [22] = biological target: HOXA7 (Homo sapiens, UniProt P31268 116-202)
# MSX2 [23] = biological target: MSX2 (Homo sapiens, UniProt P35548 130-214, R199I)
# HOXC10 = HOXC10 (Homo sapiens, UniProt Q9NYD6 254-340, K271E)
# MSX2 [24] = biological target: MSX2 (Homo sapiens, UniProt P35548 130-214)
# MSX2 [25] = biological target: MSX2 (Homo sapiens, UniProt P35548 130-214, F161Y)
# HOXA7 [26] = biological target: HOXA7 (Homo sapiens, UniProt P31268 116-202, W177C)
# Sequence of HOXA7 (Homo sapiens, UniProt P31268 116-202, W177C) (P31268 116-202 W177C): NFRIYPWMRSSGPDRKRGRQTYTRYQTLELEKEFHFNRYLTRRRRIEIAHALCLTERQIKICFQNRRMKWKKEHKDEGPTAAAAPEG
# Sequence of HOXB4 (Homo sapiens, UniProt P17483 148-234) (P17483 148-234): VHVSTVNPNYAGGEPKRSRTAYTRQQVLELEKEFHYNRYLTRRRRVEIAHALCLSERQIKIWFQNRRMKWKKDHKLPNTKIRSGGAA
# Sequence of HOXB4 (Homo sapiens, UniProt P17483 148-234, V174I) (P17483 148-234 V174I): as the sequence (P17483 148-234) above, with V27I counted along it
# Sequence of HOXB9 (Homo sapiens, UniProt P17482 171-250, T197M) (P17482 171-250 T197M): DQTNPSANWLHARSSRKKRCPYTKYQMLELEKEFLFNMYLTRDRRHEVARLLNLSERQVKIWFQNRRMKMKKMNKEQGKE
# Sequence of VAX1 (Homo sapiens, UniProt Q5SQQ9 86-172) (Q5SQQ9 86-172): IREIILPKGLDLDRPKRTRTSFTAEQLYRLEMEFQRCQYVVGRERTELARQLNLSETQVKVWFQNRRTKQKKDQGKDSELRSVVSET
# Sequence of HOXA4 (Homo sapiens, UniProt Q00056 201-287, W262F) (Q00056 201-287 W262F): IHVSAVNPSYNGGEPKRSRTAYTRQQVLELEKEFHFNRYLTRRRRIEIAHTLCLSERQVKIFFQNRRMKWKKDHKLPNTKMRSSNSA
# Sequence of HOXB6 (Homo sapiens, UniProt P17509 132-218) (P17509 132-218): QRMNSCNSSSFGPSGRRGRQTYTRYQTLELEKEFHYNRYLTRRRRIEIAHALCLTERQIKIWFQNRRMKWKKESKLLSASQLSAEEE
# Sequence of HOXA2 (Homo sapiens, UniProt O43364 129-215) (O43364 129-215): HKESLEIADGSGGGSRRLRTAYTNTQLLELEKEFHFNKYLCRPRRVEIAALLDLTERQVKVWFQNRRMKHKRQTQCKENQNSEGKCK
# Sequence of HOXB9 (Homo sapiens, UniProt P17482 171-250, R186Q) (P17482 171-250 R186Q): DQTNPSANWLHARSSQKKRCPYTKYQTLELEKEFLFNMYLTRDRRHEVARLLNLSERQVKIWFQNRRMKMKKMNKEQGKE
# Sequence of VAX1 (Homo sapiens, UniProt Q5SQQ9 86-172, K157R) (Q5SQQ9 86-172 K157R): as the sequence (Q5SQQ9 86-172) above, with K72R counted along it
# Sequence of HOXA4 (Homo sapiens, UniProt Q00056 201-287) (Q00056 201-287): as the sequence (Q00056 201-287 W262F) above, with F62W counted along it
# Sequence of HOXB6 (Homo sapiens, UniProt P17509 132-218, K202E) (P17509 132-218 K202E): as the sequence (P17509 132-218) above, with K71E counted along it
# Sequence of HOXA4 (Homo sapiens, UniProt Q00056 201-287, W262R) (Q00056 201-287 W262R): as the sequence (Q00056 201-287 W262F) above, with F62R counted along it
# Sequence of HOXA2 (Homo sapiens, UniProt O43364 129-215, R185T) (O43364 129-215 R185T): as the sequence (O43364 129-215) above, with R57T counted along it
# Sequence of VAX1 (Homo sapiens, UniProt Q5SQQ9 86-172, T142I) (Q5SQQ9 86-172 T142I): as the sequence (Q5SQQ9 86-172) above, with T57I counted along it
# Sequence of HOXA4 (Homo sapiens, UniProt Q00056 201-287, R217L) (Q00056 201-287 R217L): as the sequence (Q00056 201-287 W262F) above, with R17L, F62W counted along it
# Sequence of HOXA2 (Homo sapiens, UniProt O43364 129-215, Y150S) (O43364 129-215 Y150S): as the sequence (O43364 129-215) above, with Y22S counted along it
# Sequence of HOXA2 (Homo sapiens, UniProt O43364 129-215, R185K) (O43364 129-215 R185K): as the sequence (O43364 129-215) above, with R57K counted along it
# Sequence of HOXB9 (Homo sapiens, UniProt P17482 171-250) (P17482 171-250): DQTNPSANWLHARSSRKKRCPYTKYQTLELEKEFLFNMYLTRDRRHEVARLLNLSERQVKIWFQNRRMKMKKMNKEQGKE
# Sequence of HOXA7 (Homo sapiens, UniProt P31268 116-202) (P31268 116-202): as the sequence (P31268 116-202 W177C) above, with C62W counted along it
# Sequence of MSX2 (Homo sapiens, UniProt P35548 130-214, F161Y) (P35548 130-214 F161Y): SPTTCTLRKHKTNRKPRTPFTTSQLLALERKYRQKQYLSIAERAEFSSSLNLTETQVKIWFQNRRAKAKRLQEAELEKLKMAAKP
# Sequence of MSX2 (Homo sapiens, UniProt P35548 130-214, R199I) (P35548 130-214 R199I): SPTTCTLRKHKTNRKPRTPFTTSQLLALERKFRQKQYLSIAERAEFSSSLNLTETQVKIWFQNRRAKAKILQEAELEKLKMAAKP
# Sequence of MSX2 (Homo sapiens, UniProt P35548 130-214) (P35548 130-214): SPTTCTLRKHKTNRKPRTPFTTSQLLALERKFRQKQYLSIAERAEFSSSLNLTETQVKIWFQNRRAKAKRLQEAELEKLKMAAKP
# Sequence of HOXC10 (Q9NYD6 254-340 K271E): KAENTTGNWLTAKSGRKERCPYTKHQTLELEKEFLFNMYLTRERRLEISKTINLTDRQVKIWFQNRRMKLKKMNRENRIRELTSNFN
sequence,measurement,setting,value
CCGCCTAG,binding signal,HOXB4 [1],"7.58 upbm affinity estimate (log intensity, higher = more binding, comparable within an allelic series)"
same,binding signal,HOXB9 [2],"8.4 upbm affinity estimate (log intensity, higher = more binding, comparable within an allelic series)"
same,binding signal,HOXB9 [3],"8.41 upbm affinity estimate (log intensity, higher = more binding, comparable within an allelic series)"
same,binding signal,HOXB4 [4],"7.95 upbm affinity estimate (log intensity, higher = more binding, comparable within an allelic series)"
same,binding signal,HOXB9 [5],"8.38 upbm affinity estimate (log intensity, higher = more binding, comparable within an allelic series)"
CCTACAGG,binding signal,HOXB4 [1],"7.69 upbm affinity estimate (log intensity, higher = more binding, comparable within an allelic series)"
same,binding signal,HOXB9 [2],"8.54 upbm affinity estimate (log intensity, higher = more binding, comparable within an allelic series)"
same,binding signal,HOXB6 [6],"9 upbm affinity estimate (log intensity, higher = more binding, comparable within an allelic series)"
same,binding signal,HOXB9 [3],"8.25 upbm affinity estimate (log intensity, higher = more binding, comparable within an allelic series)"
same,binding signal,HOXB4 [4],"7.75 upbm affinity estimate (log intensity, higher = more binding, comparable within an allelic series)"
same,binding signal,HOXB9 [5],"8.25 upbm affinity estimate (log intensity, higher = more binding, comparable within an allelic series)"
same,binding signal,HOXB6 [7],"8.98 upbm affinity estimate (log intensity, higher = more binding, comparable within an allelic series)"
GCTAATGA,binding signal,HOXB4 [1],"13.3 upbm affinity estimate (log intensity, higher = more binding, comparable within an allelic series)"
same,binding signal,VENTX [8],"11.9 upbm affinity estimate (log intensity, higher = more binding, comparable within an allelic series)"
same,binding signal,HOXA4 [9],"10.5 upbm affinity estimate (log intensity, higher = more binding, comparable within an allelic series)"
same,binding signal,VENTX [10],"12.5 upbm affinity estimate (log intensity, higher = more binding, comparable within an allelic series)"
same,binding signal,VENTX [11],"11.9 upbm affinity estimate (log intensity, higher = more binding, comparable within an allelic series)"
same,binding signal,HOXA2 [12],"13.1 upbm affinity estimate (log intensity, higher = more binding, comparable within an allelic series)"
same,binding signal,HOXA4 [13],"12.1 upbm affinity estimate (log intensity, higher = more binding, comparable within an allelic series)"
same,binding signal,HOXB4 [4],"14 upbm affinity estimate (log intensity, higher = more binding, comparable within an allelic series)"
same,binding signal,HOXA2 [14],"13.6 upbm affinity estimate (log intensity, higher = more binding, comparable within an allelic series)"
same,binding signal,HOXA4 [15],"13.9 upbm affinity estimate (log intensity, higher = more binding, comparable within an allelic series)"
same,binding signal,VAX1 [16],"13.5 upbm affinity estimate (log intensity, higher = more binding, comparable within an allelic series)"
same,binding signal,VAX1 [17],"13.3 upbm affinity estimate (log intensity, higher = more binding, comparable within an allelic series)"
same,binding signal,HOXA2 [18],"10.8 upbm affinity estimate (log intensity, higher = more binding, comparable within an allelic series)"
same,binding signal,HOXA4 [19],"11.9 upbm affinity estimate (log intensity, higher = more binding, comparable within an allelic series)"
same,binding signal,HOXA2 [20],"12.8 upbm affinity estimate (log intensity, higher = more binding, comparable within an allelic series)"
same,binding signal,VAX1 [21],"13.4 upbm affinity estimate (log intensity, higher = more binding, comparable within an allelic series)"
GGTCATTA,binding signal,HOXB4 [1],"13.3 upbm affinity estimate (log intensity, higher = more binding, comparable within an allelic series)"
same,binding signal,VENTX [8],"11.8 upbm affinity estimate (log intensity, higher = more binding, comparable within an allelic series)"
same,binding signal,HOXB9 [2],"10 upbm affinity estimate (log intensity, higher = more binding, comparable within an allelic series)"
same,binding signal,HOXA4 [9],"10.6 upbm affinity estimate (log intensity, higher = more binding, comparable within an allelic series)"
same,binding signal,VENTX [10],"12.4 upbm affinity estimate (log intensity, higher = more binding, comparable within an allelic series)"
same,binding signal,HOXA7 [22],"11.8 upbm affinity estimate (log intensity, higher = more binding, comparable within an allelic series)"
same,binding signal,VENTX [11],"11.8 upbm affinity estimate (log intensity, higher = more binding, comparable within an allelic series)"
same,binding signal,HOXB6 [6],"9.99 upbm affinity estimate (log intensity, higher = more binding, comparable within an allelic series)"
same,binding signal,HOXA2 [12],"13 upbm affinity estimate (log intensity, higher = more binding, comparable within an allelic series)"
same,binding signal,HOXA4 [13],"12.5 upbm affinity estimate (log intensity, higher = more binding, comparable within an allelic series)"
same,binding signal,HOXB4 [4],"14 upbm affinity estimate (log intensity, higher = more binding, comparable within an allelic series)"
same,binding signal,MSX2 [23],"11.6 upbm affinity estimate (log intensity, higher = more binding, comparable within an allelic series)"
same,binding signal,HOXA2 [14],"13.7 upbm affinity estimate (log intensity, higher = more binding, comparable within an allelic series)"
same,binding signal,HOXA4 [15],"13.9 upbm affinity estimate (log intensity, higher = more binding, comparable within an allelic series)"
same,binding signal,HOXC10,"12 upbm affinity estimate (log intensity, higher = more binding, comparable within an allelic series)"
same,binding signal,MSX2 [24],"12.7 upbm affinity estimate (log intensity, higher = more binding, comparable within an allelic series)"
same,binding signal,VAX1 [16],"13.6 upbm affinity estimate (log intensity, higher = more binding, comparable within an allelic series)"
same,binding signal,MSX2 [25],"12.5 upbm affinity estimate (log intensity, higher = more binding, comparable within an allelic series)"
same,binding signal,VAX1 [17],"13.5 upbm affinity estimate (log intensity, higher = more binding, comparable within an allelic series)"
same,binding signal,HOXA2 [18],"10.9 upbm affinity estimate (log intensity, higher = more binding, comparable within an allelic series)"
same,binding signal,HOXA7 [26],"8.85 upbm affinity estimate (log intensity, higher = more binding, comparable within an allelic series)"
same,binding signal,HOXA4 [19],"11.9 upbm affinity estimate (log intensity, higher = more binding, comparable within an allelic series)"
same,binding signal,HOXA2 [20],"12.8 upbm affinity estimate (log intensity, higher = more binding, comparable within an allelic series)"
same,binding signal,VAX1 [21],"13.6 upbm affinity estimate (log intensity, higher = more binding, comparable within an allelic series)"
same,binding signal,HOXB6 [7],"12.1 upbm affinity estimate (log intensity, higher = more binding, comparable within an allelic series)"
